Reference: the supplement of paper PMC6555819

Columns and labels:
Test in all cases: PBM binding z-score (relative to random genomic background probes); higher = stronger binding; sequences stand for … in GC…GCGATTGACAGCGTAGAATGAAGG
[1] = test system: PPARg:RXRa DBDmut IVT, anti-RXR (DBD mutation: RXRa K156A/R161A, NR concentration 270 nM, RXRa partner concentration 90 nM)
Summary of the method: (§1)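 Binding buffer was PBS pH 7.4 with 2% milk, 0.02% Triton X-100, 1 mM DTT, 0.2 mg/mL BSA and 0.4 mg/ml salmon testes DNA. In it, ligand-free nuclear receptor dimers were incubated 1 h on custom Agilent 4×180K protein-binding microarrays carrying double-stranded probes. Antibodies against each partner (one per run) detected binding, and z-scores were calculated against random background probes after regression normalization of scanned fluorescence.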

[2] = test system: PPARg:RXRa IVT, anti-PPARg (NR concentration 270 nM, RXRa partner concentration 90 nM)
Summary of the method: as §1

[3] = test system: PPARg DBDmut:RXRa IVT, anti-PPARg (DBD mutation: PPARg1 K132A/R137A, NR concentration 270 nM, RXRa partner concentration 90 nM)
Summary of the method: as §1

[4] = test system: PPARg DBDmut IVT, anti-PPARg (DBD mutation: PPARg1 K132A/R137A, NR concentration 270 nM)
Summary of the method: as §1

[5] = test system: PPARg homodimer (NR concentration 180 nM)
Summary of the method: as §1

[6] = test system: PXR:RXRa (NR concentration 270 nM, RXRa partner concentration 90 nM)
Summary of the method: as §1

[7] = test system: PXR homodimer (NR concentration 270 nM)
Summary of the method: as §1

[8] = test system: RARa:RXR (NR concentration 270 nM, RXRa partner concentration 90 nM)
Summary of the method: as §1

[9] = test system: RARa homodimer (NR concentration 270 nM)
Summary of the method: as §1

[10] = test system: RARb:RXRa (NR concentration 270 nM, RXRa partner concentration 90 nM)
Summary of the method: as §1

For CCTATTAGTTGACCATACGGGCAACCGAAGCTCG, the PBM binding z-score [1] was 0.407, the PBM binding z-score [2] was 0.329 and the PBM binding z-score [3] was 0.889. It also gave a PBM binding z-score [4] of 0.71, a PBM binding z-score [5] of 1.39 and a PBM binding z-score [6] of -0.0836. It also gave a PBM binding z-score [7] of 0.786, a PBM binding z-score [8] of -0.218 and a PBM binding z-score [9] of 1.26. For the same sequence, the PBM binding z-score [10] was 0.631.
ATATGTAGGTTAGCTGGGGCCATTCAGACTAGGC showed a PBM binding z-score [1] of 6.72, a PBM binding z-score [2] of 5.67 and a PBM binding z-score [3] of 1.64. For the same sequence, the PBM binding z-score [4] was 1.69, the PBM binding z-score [5] was 1.13 and the PBM binding z-score [6] was 2.87. The PBM binding z-score [7] was 0.538, the PBM binding z-score [8] was 1.33 and the PBM binding z-score [9] was 0.314. It also gave a PBM binding z-score [10] of 1.21.
With ACAACGAGGGCAATGAGTTGATAGCACGGGTGGC the PBM binding z-score [1] was 2.73, the PBM binding z-score [2] was 2.02 and the PBM binding z-score [3] was 0.439. For the same sequence, the PBM binding z-score [4] was 0.354, the PBM binding z-score [5] was 0.382 and the PBM binding z-score [6] was 1.76. For the same sequence, the PBM binding z-score [7] was 4.64, the PBM binding z-score [8] was 0.401 and the PBM binding z-score [9] was -0.285. It also gave a PBM binding z-score [10] of 2.15.
With AGAATGAGGTTAAGATCAGGGCAACAGAATACAT the PBM binding z-score [1] was 2.97, the PBM binding z-score [2] was 3.28 and the PBM binding z-score [3] was 1.36. For the same sequence, the PBM binding z-score [4] was 0.923, the PBM binding z-score [5] was 1.05 and the PBM binding z-score [6] was 2.34. The PBM binding z-score [7] was 0.694, the PBM binding z-score [8] was 2.78 and the PBM binding z-score [9] was 0.44. It also gave a PBM binding z-score [10] of 2.45.
TCTGCTAGGTCAACGATGGTCAACTAATCTGCTA showed a PBM binding z-score [1] of 4.51, a PBM binding z-score [2] of 4.3 and a PBM binding z-score [3] of 0.357. The PBM binding z-score [4] was 0.326, the PBM binding z-score [5] was 1.75 and the PBM binding z-score [6] was 2.4. For the same sequence, the PBM binding z-score [7] was -0.851, the PBM binding z-score [8] was 2.39 and the PBM binding z-score [9] was -0.654. For the same sequence, the PBM binding z-score [10] was 4.12.
In the case of GCGACTGGGGCAAACCAGGTTACCATAAGGTTGG, the PBM binding z-score [1] is reported as 4.47, the PBM binding z-score [2] is reported as 3.82 and the PBM binding z-score [3] is reported as -1.05. It also gave a PBM binding z-score [4] of -0.639, a PBM binding z-score [5] of -0.0869 and a PBM binding z-score [6] of 0.736. It also gave a PBM binding z-score [7] of -0.522, a PBM binding z-score [8] of 0.63 and a PBM binding z-score [9] of -0.483. It also gave a PBM binding z-score [10] of 0.961.
For CGAACTAGGTCATCCAGGACAGTGATTACATTGA, the PBM binding z-score [1] was 8.17, the PBM binding z-score [2] was 8.1 and the PBM binding z-score [3] was 1.9. It also gave a PBM binding z-score [4] of 1.24, a PBM binding z-score [5] of 1.15 and a PBM binding z-score [6] of 1.95. The PBM binding z-score [7] was 1.25, the PBM binding z-score [8] was 2.17 and the PBM binding z-score [9] was 0.703. It also gave a PBM binding z-score [10] of 3.98.
For TCATATAGGTAAAAGTTGAAAGTCGGTGTGGTAA, the PBM binding z-score [1] was 4.15, the PBM binding z-score [2] was 3.58 and the PBM binding z-score [3] was 0.876. The PBM binding z-score [4] was 1.75, the PBM binding z-score [5] was 1.63 and the PBM binding z-score [6] was 0.929. For the same sequence, the PBM binding z-score [7] was 0.491, the PBM binding z-score [8] was 1.56 and the PBM binding z-score [9] was 1.48. For the same sequence, the PBM binding z-score [10] was 1.04.
ATCTGTAGGTTAGCTGGGGTCATTCAGACTAGGC gave a PBM binding z-score [1] of 2.69, a PBM binding z-score [2] of 2.92 and a PBM binding z-score [3] of 1.42. For the same sequence, the PBM binding z-score [4] was 1.67, the PBM binding z-score [5] was 2.28 and the PBM binding z-score [6] was 6.74. The PBM binding z-score [7] was 4.22, the PBM binding z-score [8] was 6.24 and the PBM binding z-score [9] was 1.28. For the same sequence, the PBM binding z-score [10] was 3.19.
Sequence TCTTATAGGTAAATGCTAGGTGAAAGTCCGATCT has a PBM binding z-score [1] of 3.93, a PBM binding z-score [2] of 2.62 and a PBM binding z-score [3] of 1.31. For the same sequence, the PBM binding z-score [4] was 1.13, the PBM binding z-score [5] was 1.1 and the PBM binding z-score [6] was 0.946. It also gave a PBM binding z-score [7] of 0.588, a PBM binding z-score [8] of 1.4 and a PBM binding z-score [9] of 1.65. The PBM binding z-score [10] was 0.769.
With TGAATGAGGCTAAAGATCAGGGAACGTGGCGTCG the PBM binding z-score [1] was -0.0886, the PBM binding z-score [2] was 1.02 and the PBM binding z-score [3] was 0.37. The PBM binding z-score [4] was -0.283, the PBM binding z-score [5] was -0.62 and the PBM binding z-score [6] was -0.523. For the same sequence, the PBM binding z-score [7] was -0.778, the PBM binding z-score [8] was -0.214 and the PBM binding z-score [9] was -0.864. For the same sequence, the PBM binding z-score [10] was 0.177.
CCTGCTAGCTCAATGGTCAGCTAAAGCAGCTCGC was tested, and the PBM binding z-score [1] was -0.172, the PBM binding z-score [2] was -0.705 and the PBM binding z-score [3] was -1.42. The PBM binding z-score [4] was -1.42, the PBM binding z-score [5] was -0.534 and the PBM binding z-score [6] was -0.568. The PBM binding z-score [7] was -0.761, the PBM binding z-score [8] was -0.44 and the PBM binding z-score [9] was -0.89. The PBM binding z-score [10] was 0.0479.
CAAACTAGGTCAAGGTGAAAGTCGGTTTGTGCCA was tested, and the PBM binding z-score [1] was 8.58, the PBM binding z-score [2] was 8.62 and the PBM binding z-score [3] was 2.55. It also gave a PBM binding z-score [4] of 1.53, a PBM binding z-score [5] of 1.47 and a PBM binding z-score [6] of 1.65. The PBM binding z-score [7] was 0.138, the PBM binding z-score [8] was 2.19 and the PBM binding z-score [9] was 0.4. It also gave a PBM binding z-score [10] of 4.2.
In the case of CCTATTAGTTGACCATAATGGCAACCGAAGCTCG, the PBM binding z-score [1] is reported as 0.772, the PBM binding z-score [2] is reported as 0.551 and the PBM binding z-score [3] is reported as 0.742. The PBM binding z-score [4] was 1.21, the PBM binding z-score [5] was 2 and the PBM binding z-score [6] was 0.599. It also gave a PBM binding z-score [7] of 1.05, a PBM binding z-score [8] of 0.673 and a PBM binding z-score [9] of 2.52. It also gave a PBM binding z-score [10] of 0.621.
With ATCTCTAGGTAAAAGTTGAGTGAATCCCGAGGAT the PBM binding z-score [1] was 2.05, the PBM binding z-score [2] was 2.5 and the PBM binding z-score [3] was 1.01. The PBM binding z-score [4] was 1.53, the PBM binding z-score [5] was 0.688 and the PBM binding z-score [6] was 0.0685. It also gave a PBM binding z-score [7] of 0.147, a PBM binding z-score [8] of 0.3 and a PBM binding z-score [9] of 0.494. For the same sequence, the PBM binding z-score [10] was 0.471.
Sequence TCTTGTAGATCAAAGGTTAAGAATGCCGAAGCCT has a PBM binding z-score [1] of 2.34, a PBM binding z-score [2] of 3.51 and a PBM binding z-score [3] of 1.47. The PBM binding z-score [4] was 0.478, the PBM binding z-score [5] was 1.27 and the PBM binding z-score [6] was 1.95. It also gave a PBM binding z-score [7] of -0.149, a PBM binding z-score [8] of 2.85 and a PBM binding z-score [9] of 0.414. For the same sequence, the PBM binding z-score [10] was 1.87.
TCATATAGGTAAAGGTGAATGTCGAACGATATGA showed a PBM binding z-score [1] of 3.9, a PBM binding z-score [2] of 4.33 and a PBM binding z-score [3] of 0.991. The PBM binding z-score [4] was 1.7, the PBM binding z-score [5] was 1.02 and the PBM binding z-score [6] was 0.695. For the same sequence, the PBM binding z-score [7] was 0.181, the PBM binding z-score [8] was 1.46 and the PBM binding z-score [9] was 0.501. It also gave a PBM binding z-score [10] of 1.87.
TCTATTGGTTGATTAGGGCAACCGAAACAGCGGA was tested, and the PBM binding z-score [1] was 1.96, the PBM binding z-score [2] was 1.31 and the PBM binding z-score [3] was 1.58. The PBM binding z-score [4] was 0.647, the PBM binding z-score [5] was 1.38 and the PBM binding z-score [6] was 0.573. It also gave a PBM binding z-score [7] of 0.277, a PBM binding z-score [8] of 0.835 and a PBM binding z-score [9] of 0.652. It also gave a PBM binding z-score [10] of 1.06.
